Compound activity deposited in PubChem BioAssay by National Center for Advancing Translational Sciences (NCATS).
KDM5B inhibitor – inhibitors of human KDM5B histone demethylase | Q9UGL1 | KDM5B demethylase, FDH-coupled NADH fluorescence (FDH is formaldehyde dehydrogenase) | Potency, µM (top dose mostly 57.7 µM), hits mostly inhibitors | 220,000 tested, 2.6% active; active = well fitted inhibition curve with a large enough effect; also: nearly all actives have a fitted effect of over 70% in size
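KDM5BΔAP (200 nM final) in 50 mM HEPES pH 7.5, 0.01% Tween-20 was preincubated 10 min at RT with compound over a concentration range. Substrate mix (H3K4me3 12.5 µM, α-KG 25 µM, Fe²⁺, ascorbate, NAD⁺, FDH) was added, and NADH fluorescence change over 30 min gave dose-response curves.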
Each line names hits and unclear results; the compound was inactive in the other large screens. Only a selection was taken, and hits are over-represented in it overall.

COc1ccc(CNC[C@H]2C[C@@H]3CCN2C[C@@H]3c2cc(-c3ccc(F)cc3)nn2C)cc1	none
COc1ccc(NC(=O)NC[C@H]2C[C@@H]3CCN2C[C@@H]3c2cc(-c3ccc(OC)c(OC)c3)nn2C)cc1	none
COc1cc2c(cc1OCc1ccncc1)NC(=O)C21CCN(c2nc(C)cc(C)n2)CC1	none
NC1CCCN(Cc2cccnc2)C1 (centres undefined)	none
COCCn1c(C)cc(C(=O)N2[C@H]3CC[C@@H]2c2cnc(-c4ccc(F)cc4)nc2C3)c1C	none
CC1=C(C(=O)OC(C)(C)C)C2(C(=O)Nc3ccccc32)C(C(=O)OC(C)C)=C(N)O1 (centres undefined)	none
Cc1ccc(Cn2nc(C)c(C(=O)NCc3cc(Cl)c4c(c3)OCCCO4)c2Cl)cc1	none
COc1cc2c(cc1OCC1CC1)NC(=O)C21CCN(c2ccnc(C)n2)CC1	none
OCC1CN(c2ncccn2)CC12CCNCC2 (centres undefined)	KDM5B inhibitor 32µM
Cn1c(O)c(C=NC2CCN(Cc3ccccc3)CC2)c(=O)[nH]c1=O	none
O=C(O)CCCC(=O)N1C[C@@H]2C[C@H](C1)c1ccc(-c3ccc(Cl)cc3)c(=O)n1C2	KDM5B inhibitor 39.8µM
COCCN1CCC(N2CCN(C(=O)Cc3cccc(C)c3)CC2)C1=O (centres undefined)	none
Clc1ccc(-n2nnnc2C2(NC3CCCCC3)CCCCC2)cc1	none
CSCC(=O)N1C[C@@H]2C[C@H](C1)c1ccc(-c3cccc(C(F)(F)F)c3)c(=O)n1C2	KDM5B inhibitor 35.5µM
Cc1nc(-c2ccco2)cc([C@H]2CN3CC[C@H]2C[C@@H]3CNC(=O)C2CCCCC2)n1	KDM5B inhibitor 32µM
CC[C@H]1CN2CC[C@H]1C[C@@H]2COC(=O)Nc1cccc2ccccc12	KDM5B inhibitor 31.6µM
CC(C)NC(=O)N1C[C@@H]2C[C@H](C1)c1ccc(-c3cccc(C(F)(F)F)c3)c(=O)n1C2	none
COc1cc2c(cc1Oc1ccccc1)NC(=O)C21CCN(C(=O)c2cccnc2)CC1	none
CN(C(=O)CCl)C1CCCCC1	none
C#C[C@H]1CN2CC[C@H]1C[C@@H]2CNCc1cccc(C#N)c1	none
CSCC(=O)Nc1ccc(=O)n2c1[C@@H]1C[C@@H](CN(C(=O)NC3CCCCC3)C1)C2	none
COc1cc2c(cc1Oc1ccccc1)NC(=O)C21CCN(c2nccs2)CC1	none
CCC(CN)c1ccccc1 (centres undefined)	none
COc1cc(CNC2CN3CCC2CC3)cc(Cl)c1OCc1ccccc1 (centres undefined)	none
COCCOC1CCN(C(=O)c2nn(C)c3ccccc23)CC1	none
C#C[C@H]1CN2CC[C@H]1C[C@@H]2CNC(=O)Nc1cccc(C(F)(F)F)c1	none
O=C(c1ccc(F)cc1)N1C[C@@H]2C[C@H](C1)c1ccc(-c3cncnc3)c(=O)n1C2	KDM5B inhibitor 39.8µM
Cc1nc(-c2ccc(N(C)C)cc2)cc([C@H]2CN3CC[C@H]2C[C@@H]3COC(=O)Nc2ccc(C(C)C)cc2)n1	none
CNC(=O)C1CCN(C(=O)c2cn(Cc3ccccc3)c3ccccc23)CC1	none
C=C(Cl)CN1CCC(N2CCCCC2)CC1	none
O=C(O)CSCC(=O)N1C[C@@H]2C[C@H](C1)c1c(-c3ccccc3F)ccc(=O)n1C2	none
CC[C@H]1CN2CC[C@H]1C[C@@H]2CNC(=O)c1ccc(-c2ccccc2)cc1	none
CCS(=O)(=O)N1CC(COC)C2(CCNCC2)C1 (centres undefined)	none
Cn1cc(C(=O)NC2CCCCCCC2)c2ccccc21	none
O=C(Nc1ccc(=O)n2c1[C@@H]1C[C@@H](CN(C(=O)c3ccc(F)cc3)C1)C2)C1CCCCC1	none
